# From PubChem BioAssay (NCATS)
# Values without a mark were called inactive. Records with an inconclusive call do not appear. Entries that show only a call come without a potency. Activity calls are given as the source filed them. Unless noted, calls follow the shape of the dose curve; as a rule, active = well fitted curve in the direction sought with a large enough effect; inconclusive = small, poorly fitted or top-dose-only effect, or another doubt; inactive = no such curve, though single readings can be large; an effect the other way counts as inactive or inconclusive.
# Assays:
# [1] = molecular target: Arylsulfatase A (Homo sapiens) (UniProt P15289); test: qHTS screen for enhancers of Arylsulfatase A (ASA1): LOPAC Validation Assay (AID 720538)
# Chain of Arylsulfatase A (Homo sapiens) (P15289 whole entry, looked up): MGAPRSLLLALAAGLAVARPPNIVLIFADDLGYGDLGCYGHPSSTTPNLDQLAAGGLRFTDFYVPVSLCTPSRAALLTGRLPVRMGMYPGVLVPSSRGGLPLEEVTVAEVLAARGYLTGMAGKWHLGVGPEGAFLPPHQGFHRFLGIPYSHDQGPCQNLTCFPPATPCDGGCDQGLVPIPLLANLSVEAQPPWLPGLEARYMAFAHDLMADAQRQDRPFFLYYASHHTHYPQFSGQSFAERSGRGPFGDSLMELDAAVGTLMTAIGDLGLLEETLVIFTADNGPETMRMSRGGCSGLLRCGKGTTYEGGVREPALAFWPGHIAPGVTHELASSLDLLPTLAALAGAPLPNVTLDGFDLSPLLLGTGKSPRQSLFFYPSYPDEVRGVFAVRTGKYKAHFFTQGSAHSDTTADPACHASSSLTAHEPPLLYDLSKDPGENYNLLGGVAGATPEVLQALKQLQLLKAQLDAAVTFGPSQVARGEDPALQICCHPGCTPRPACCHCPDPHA
# Summary of the method: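 Enhancer assay in patient-derived MLD fibroblasts carrying ASA-I179S: 48 h compound exposure at 37 C, then 14 h room-temperature pNCS turnover (0.5 mM final) in lysis buffer. Read by fluorescence at 525/598 nm after NaOH stop.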
# [2] = qHTS assay for small molecule agonists of the antioxidant response element (ARE) signaling pathway (AID 651741; active = well fitted activation curve with a large enough effect in the signal ratio; the % refers to the signal ratio; also: potency is read from the fitted curve at half-maximal effect)
# Summary of the method: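 Agonist activity is measured as ARE-driven beta-lactamase expression in a stable HepG2 reporter line, using 16 h compound treatment at 37 C and a FRET substrate fluorescence readout after 2 h.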
# [3] = qHTS assay for small molecule activators of the p53 signaling pathway (AID 651743; active = well fitted activation curve with a large enough effect in the signal ratio, not every such curve was filed as active; the % refers to the signal ratio; also: series mostly up to about 92 µM); details: HCT-116 p53RE-bla, beta-lactamase FRET ratio, 16 h; stronger effect = higher value
# Summary of the method: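 A beta-lactamase reporter under p53 response element control, stably carried by HCT-116 cells, reported pathway activation. Test compounds were applied for 16 hours at 37 C, and fluorescence was measured 2 hours after adding the B/G FRET substrate.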
# [4] = qHTS assay for small molecule activators of the nuclear factor-kappa B (NF-kB) signaling pathway (AID 651749; active = well fitted activation curve with a large enough effect in the signal ratio; the % refers to the signal ratio; also: series mostly up to about 77 µM); details: NF-kB-bla ME-180 cells, beta-lactamase FRET ratio, 16 h; stronger effect = higher value
# Summary of the method: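 FRET-based beta-lactamase detection in ME-180 cells reports NF-kB response-element-driven transcription following overnight (16 hr) compound treatment.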
# [5] = qHTS assay for environmental chemicals that activate the Aryl hydrocarbon Receptor (AhR) signaling pathway (AID 651777); details: 1A2-DRE human hepatoma cells, luciferase, 24 h; stronger effect = higher value; also: nearly all actives have a fitted effect of over 15% in size
# Summary of the method: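 Luminescence read-out: One-Glo added for 30 min at RT after 24 hr compound treatment (37 C, 5% CO2) of human hepatoma cells expressing a DRE/CYP1A2 promoter–luciferase reporter; increased signal indicates AhR activation.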
# [6] = molecular target: Peroxisome proliferator-activated receptor alpha (Homo sapiens) (UniProt Q07869); test: qHTS assay for small molecule agonists of the peroxisome proliferator-activated receptor alpha (PPARalpha) signaling pathway (AID 651778); details: PathHunter PPARalpha complementation, chemiluminescence, 6 h; max response: stronger effect = higher value; also: potency is read from the fitted curve at half-maximal effect
# Chain of Peroxisome proliferator-activated receptor alpha (Homo sapiens) (Q07869 whole entry, looked up): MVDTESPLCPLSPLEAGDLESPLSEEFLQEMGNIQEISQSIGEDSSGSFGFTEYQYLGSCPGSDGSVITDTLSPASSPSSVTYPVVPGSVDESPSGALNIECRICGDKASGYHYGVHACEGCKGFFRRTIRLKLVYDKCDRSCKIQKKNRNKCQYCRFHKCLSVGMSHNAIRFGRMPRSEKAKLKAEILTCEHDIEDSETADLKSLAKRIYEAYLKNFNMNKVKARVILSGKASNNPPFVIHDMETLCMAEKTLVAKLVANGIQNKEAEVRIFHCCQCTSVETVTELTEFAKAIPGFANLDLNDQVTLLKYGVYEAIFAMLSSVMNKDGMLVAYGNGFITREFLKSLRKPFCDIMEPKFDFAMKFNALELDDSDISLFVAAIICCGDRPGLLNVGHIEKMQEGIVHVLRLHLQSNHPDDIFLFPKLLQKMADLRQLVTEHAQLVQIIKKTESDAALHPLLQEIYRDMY
# Summary of the method: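 Chemiluminescence from complemented enzyme reported PPARalpha activation in cells after 6 hr of compound treatment at 37 C. The detection reagent was incubated for 60 min at room temperature, and compounds were scored as agonists.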
# [7] = qHTS for compounds that reverse cellular toxicity of Amyloid beta (A-beta) peptide in yeast: LOPAC Validation Assay (AID 720559)
# Summary of the method: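 Rescue of A-beta toxicity was scored as yeast growth by 600 nm absorbance after 48 hr at 30 C with compound. Normalization used DMSO (negative) and equimolar ferric chloride plus clioquinol (positive).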
# [8] = qHTS for Activators of Parkin Expression: LOPAC Validation Assay (NLuc Reporter) (AID 720572; also: potency is read from the fitted curve at half-maximal effect)
# Summary of the method: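 Compound effects on Parkin promoter activity were measured as NanoLuc luminescence after 24 h at 37 C. The neuronal reporter line also carried FLuc, which was read first. LOPAC compounds were tested at 7 concentrations, with normalization to DMSO (0%) and positive control (100%).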
# [9] = qHTS for Activators of Parkin Expression: LOPAC Validation Assay (FLuc Reporter) (AID 720573)
# Summary of the method: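 FLuc signal from Parkin-promoter coincidence reporter neuronal cells, normalized to DMSO and positive control (100%). Cells (1,500/well) pre-incubated 24 h, then exposed to LOPAC compounds in 7-point dose response for 24 h at 37 C, 5% CO2.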
# [10] = qHTS assay for small molecule agonists of the antioxidant response element (ARE) signaling pathway measured by Nrf2-dependant transcriptional activity (AID 720636; active = well fitted curve in the direction sought with a large enough effect in the repeat runs; an effect the other way counts as inactive or inconclusive;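 also: HepG2 cells with an ARE-driven luciferase reporter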)
# Summary of the method: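 HepG2 ARE-luc reporter line, 1% dialyzed FBS; 6 hr attachment at 37 C, compound pinned in, 16 hr at 37 C/5% CO2; ONE-Glo, 30 min RT, luminescence read.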
# [11] = qHTS assay for small molecule agonists of the antioxidant response element (ARE) signaling pathway measured by Nrf2-dependant transcriptional activity - cell viability counter screen (AID 720653; active = well fitted curve in the direction sought with a large enough effect in the repeat runs; an effect the other way counts as inactive or inconclusive); details: ARE-bla HepG2 viability, CellTiter-Glo ATP luminescence, 16 h; stronger effect = lower value
# Summary of the method: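 Cytotoxicity counter screen: intracellular ATP quantified by CellTiter-Glo luminescence in the same ARE-bla HepG2 plates, after 16 h compound exposure and a 2 h beta-lactamase substrate step.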
smiles,measurement,setting,value
Oc1ccc(/C=C/c2ccc(/C=C/c3ccc(O)cc3)c(Br)c2)cc1,Potency,[1],inactive
CCCc1c(OCCCOc2ccc(OCC(=O)O)cc2)ccc(C(C)=O)c1O,Potency,[2],54.5 µM (active)
same,activation,[3],16.9%
same,activation,[4],-3.53%
same,activation,[5],0.459%
same,Potency,[6],11.2 µM (active)
same,Potency,[1],inactive
same,outcome,[7],inactive
same,Potency,[8],inactive
same,Potency,[9],inactive
same,outcome,[10],inactive
same,max response,[11],7.96%
NCC(O)c1ccc(O)c(O)c1 (centres undefined),Potency,[1],inactive
O=C1C2C=CC=CC2=NC(=S)N1CCN1CCC(=C(c2ccc(F)cc2)c2ccc(F)cc2)CC1 (centres undefined),Potency,[1],inactive
same,outcome,[7],inactive
same,Potency,[8],inactive
same,Potency,[9],inactive
CC1CNCCN1S(=O)(=O)c1cccc2cnccc12 (centres undefined),Potency,[1],inactive
same,outcome,[7],inactive
O=C(O)c1cc2cc(F)ccc2[nH]1,Potency,[1],inactive
same,outcome,[7],inactive
same,Potency,[8],inactive
same,Potency,[9],inactive
CCCc1c(-c2ccc(O)cc2)nn(-c2ccc(O)cc2)c1-c1ccc(O)cc1,activation,[4],-3.76%
same,activation,[5],-1.12%
same,max response,[6],-1.98%
same,Potency,[1],inactive
same,Potency,[8],2.06 µM (active)
same,Potency,[9],inactive
same,outcome,[10],inactive
same,max response,[11],-5.61%
CC1=C(/C=C/C(C)=C/C=C/C(C)=C\C(=O)O)C(C)(C)CCC1,activation,[3],-4.89%
same,activation,[4],-1.8%
same,activation,[5],6.61%
same,max response,[6],0.529%
same,Potency,[1],inactive
same,outcome,[7],inactive
same,Potency,[8],inactive
same,max response,[11],3.98%
